7 molecules from PubChem BioAssay (Tox21) can be followed below.

Values without a mark were called inactive. Records with an inconclusive call do not appear. Active and inactive are the calls of the source. Unless noted, the call rests on the fitted dose curve; in most records, active means well fitted curve in the direction sought with a large enough effect in the repeat runs; inconclusive means weak or mixed curves; inactive means no such curve, though single readings can be large; an effect the other way counts as inactive or inconclusive.

Assay [1] addresses Thyrotropin receptor (Homo sapiens) (UniProt P16473). The assay can be described thus: qHTS assay to identify small molecule agonists of the thyroid stimulating hormone receptor (TSHR) signaling pathway (AID 1224843; calls by dose curve; further: nearly all actives have a fitted effect of over 45% in size). The procedure, abridged:
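Using 15 concentrations per compound in triplicate, cAMP production was monitored in TSHR-HEK293 cells after 30 min compound incubation at RT; HTRF reagents followed, with fluorescence intensity recorded after 1 h.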
On the technique in general: In qHTS, concentration-response curves come from the screen itself.

A short description of assay [2]: qHTS assay to identify small molecule agonists of H2AX (AID 1224845; active means well fitted activation curve with a large enough effect in the signal ratio in the repeat runs, not every such curve was filed as active; the % refers to the signal ratio). A digest of the protocol:
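Wild-type CHO-K1 cells plated overnight, then exposed 3 hr at 37C to compounds at 15 concentrations (0.76% DMSO). Lysed, then HTRF anti-pH2AX(S139)-cryptate/anti-H2AX-d2 detection after 24 hr at room temperature; emissions 665 and 620 nm.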

A short description of assay [3]: qHTS assay to identify small molecule agonists of the hypoxia (HIF-1) signaling pathway (AID 1224846; active means well fitted activation curve with a large enough effect in the signal ratio in the repeat runs, not every such curve was filed as active; the % refers to the signal ratio). The procedure, abridged:
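In ME-180 cells bearing an HRE-bla construct, 17 h treatment with DMSO-dissolved compounds at 37C was followed by CCF4-AM loading to quantify reporter induction.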

Assay [4] is described as follows: qHTS assay to identify small molecule antagonists of the estrogen related receptor (ERR) signaling pathway from Tox21 library (AID 1224848). Further: nearly all actives have a fitted effect of over 50% in size. Further: potency means the concentration at half of the fitted maximal effect. A digest of the protocol:
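Tox21 10K compounds in DMSO tested for ERR pathway antagonism in NTP's ERR cell line; 18 h, 37 C exposure; ONE-Glo luminescence.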

The nature of assay [5]: qHTS assay to identify small molecule agonists of the estrogen related receptor (ERR) signaling pathway from Tox21 library (AID 1224849; calls by dose curve; further: nearly all actives have a fitted effect of over 15% in size). As to conditions: ERR reporter cell line, ONE-Glo luciferase, 18 h; at 92.4 µM (top of the series) unless noted. The procedure, abridged: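 Reporter cells (ERR, NTP source) treated with Tox21 10K compounds 18 h, 37 C. Readout: ONE-Glo luminescence, 30 min RT.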

Assay [6] can be described thus: qHTS RealTime-Glo MT Cell Viability Assay in HepG2 cells - 24 hour (AID 1224867). Further: nearly all actives have a fitted effect of over 50% in size. A digest of the protocol:
(§1)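 qHTS, HepG2, 600 cells/well, RealTime-Glo (NanoLuc + prosubstrate) added with cells; 5 h preincubation; DMSO compound addition; 37 C; luminescence at 0/8/16/24/32/40 h.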

Assay [7] is described as follows: qHTS RealTime-Glo MT Cell Viability Assay in HEK293 cells - 32 hour (AID 1224868). Further: nearly all actives have a fitted effect of over 50% in size. Further: potency means the concentration at half of the fitted maximal effect. The procedure, abridged:
(§2)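 Assay medium contained NanoLuc luciferase plus cell-permeant prosubstrate, added with HEK293 cells at 600 cells/well. After 5 h at 37 C/5% CO2 compounds were added; plates stayed at 37 C for 40 h with serial luminescence reads.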

Assay [8] can be described thus: A CellTox Green Cytotoxicity Assay to monitor cytotoxicity in HEK293 cells - 0 hour (AID 1224869). Further: nearly all actives have a fitted effect of over 50% in size. A digest of the protocol: (§3)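 Homogeneous no-lysis format: HEK293 cell suspension mixed with CellTox Green reagent, seeded, incubated 5 h at 37 C/5% CO2, then dosed by pintool with compound in DMSO.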
Assay [9] in a line: A CellTox Green Cytotoxicity Assay to monitor cytotoxicity in HEK293 cells - 40 hour (AID 1224871). Further: nearly all actives have a fitted effect of over 45% in size. Further: potency means the concentration at half of the fitted maximal effect. The procedure, abridged: as §3
The nature of assay [10]: qHTS RealTime-Glo MT Cell Viability Assay in HEK293 cells - 16 hour (AID 1224872). The procedure, abridged:
as §2

Assay [11] can be described thus: qHTS RealTime-Glo MT Cell Viability Assay in HepG2 cells - 8 hour (AID 1224873). Further: nearly all actives have a fitted effect of over 55% in size. The procedure, abridged:
(§4)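 HepG2 cells mixed with RealTime-Glo MT reagents (NanoLuc plus cell-permeant prosubstrate) were seeded at 600 cells/well, incubated 5 h at 37 C/5% CO2, then pinned with compounds in DMSO; nonlytic luminescence tracked viability during 40 h treatment.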

A short description of assay [12]: qHTS RealTime-Glo MT Cell Viability Assay in HEK293 cells - 40 hour (AID 1224874). Further: nearly all actives have a fitted effect of over 50% in size. Further: potency means the concentration at half of the fitted maximal effect. The following applies: RealTime-Glo luminescence; max response: hits give low values. The procedure, abridged: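 Measured as luminescence from the same continuously cultured HEK293 wells at successive time points (0, 8, 16, 24, 32, 40 h) after compound addition. Reagent present from seeding; dosing at 5 h; incubation 37 C.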

Assay [13] can be described thus: A CellTox Green Cytotoxicity Assay to monitor cytotoxicity in HEK293 cells - 24 hour (AID 1224875). Further: nearly all actives have a fitted effect of over 45% in size. The procedure, abridged: as §3
Assay [14] can be described thus: A CellTox Green Cytotoxicity Assay to monitor cytotoxicity in HepG2 cells - 16 hour (AID 1224876). Further: nearly all actives have a fitted effect of over 45% in size. The procedure, abridged:
(§5)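 Fluorescent DNA-binding dye, 600 HepG2 cells/well, 5 h preincubation then compound in DMSO; same plates read at 0–40 h, 37 C.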

Assay [15] is described as follows: qHTS RealTime-Glo MT Cell Viability Assay in HepG2 cells - 32 hour (AID 1224877). Further: nearly all actives have a fitted effect of over 55% in size. A digest of the protocol: as §1
Assay [16] is described as follows: A CellTox Green Cytotoxicity Assay to monitor cytotoxicity in HepG2 cells - 24 hour (AID 1224878). Further: nearly all actives have a fitted effect of over 45% in size. A digest of the protocol:
as §5

The nature of assay [17]: A CellTox Green Cytotoxicity Assay to monitor cytotoxicity in HepG2 cells - 40 hour (AID 1224879). Further: nearly all actives have a fitted effect of over 40% in size. A digest of the protocol:
as §5

Assay [18] can be described thus: qHTS assay to identify small molecule agonists of the hypoxia (HIF-1) signaling pathway - cell viability counter screen (AID 1224844; calls by dose curve; further: nearly all actives have a fitted effect of over 50% in size). The procedure, abridged:
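Same wells as the HIF-1 reporter screen; ME-180 cells carrying HRE-bla, 17 hr treatment at 37C; CellTiter-Glo luminescence read after 30 min at room temperature.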

Assay [19] is described as follows: qHTS RealTime-Glo MT Cell Viability Assay in HepG2 cells - 40 hour (AID 1224870). Further: nearly all actives have a fitted effect of over 50% in size. A digest of the protocol: as §4
A short description of assay [20]: qHTS assay to identify small molecule agonists of H2AX - cell viability counter screen (AID 1224847; calls by dose curve; further: top concentration of the series differs between compounds; nearly all actives have a fitted effect of over 30% in size). A digest of the protocol:
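Cells plated first: CHO-K1, 1000 per well in 10% FBS medium, incubated overnight at 37C. Then 15-point compound titration added (final DMSO 0.76%) for 3 hr. Finally CellTiter-Glo added and luminescence read.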
On the % scale 0 is the no-effect control and ±100 the full control effect.

Chain of Thyrotropin receptor (Homo sapiens) (P16473 whole entry, looked up): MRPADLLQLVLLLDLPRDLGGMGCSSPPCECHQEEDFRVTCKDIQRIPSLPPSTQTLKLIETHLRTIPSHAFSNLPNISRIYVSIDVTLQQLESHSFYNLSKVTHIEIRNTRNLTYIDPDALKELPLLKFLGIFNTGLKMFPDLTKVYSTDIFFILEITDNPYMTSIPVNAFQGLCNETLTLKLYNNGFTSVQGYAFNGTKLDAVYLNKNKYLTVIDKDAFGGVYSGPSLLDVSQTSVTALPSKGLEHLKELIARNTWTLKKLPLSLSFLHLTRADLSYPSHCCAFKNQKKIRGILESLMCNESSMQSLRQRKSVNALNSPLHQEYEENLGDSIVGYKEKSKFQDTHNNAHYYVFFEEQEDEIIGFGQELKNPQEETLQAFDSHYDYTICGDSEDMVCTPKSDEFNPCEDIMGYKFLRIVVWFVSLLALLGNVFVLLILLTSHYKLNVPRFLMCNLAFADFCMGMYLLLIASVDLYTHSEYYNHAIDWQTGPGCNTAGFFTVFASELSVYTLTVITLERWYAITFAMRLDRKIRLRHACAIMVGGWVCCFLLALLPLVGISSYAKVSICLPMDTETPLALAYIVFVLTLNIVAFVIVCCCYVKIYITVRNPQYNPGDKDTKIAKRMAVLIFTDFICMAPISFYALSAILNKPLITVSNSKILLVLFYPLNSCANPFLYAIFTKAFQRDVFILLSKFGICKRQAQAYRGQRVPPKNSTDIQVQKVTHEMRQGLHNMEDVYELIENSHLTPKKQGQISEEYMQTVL

With `CCCC(=O)OCc1ccccc1`, the Potency entry in [1], in [2], in assay [4], in assay [7], in assay [8] and in [9] was “inactive” each time. Further, the Potency result in [10], in assay [13], in [14], in assay [15], in assay [16] and in [17] was “inactive” each time. Besides, the molecule was classed as inactive in [3], in [6] and in [11]. In addition, in assay [5], the activity change, positive = activation was 0.0767%. Also, the max response in assay [12] is 5.95%.

`O=C(O)c1c2ccccc2cc2ccccc12`: the Potency result in assay [1], in assay [18], in assay [8], in [19], in [13] and in [14] was “inactive” each time. Further, the Potency entry in [15], in assay [16] and in [17] was “inactive” each time. Besides, the outcome in assay [6] and in assay [11] was inactive. Besides, the values for the Potency in [7], in assay [9] and in assay [12] were 43.5 µM (active), 34.6 µM (active) and 38.8 µM (active), respectively.

As to `CC(=O)Oc1cccc2c1C(=O)c1c(OC(C)=O)cc(C(=O)O)cc1C2=O`, the Potency result in assay [1], in assay [18], in [20], in assay [7], in assay [8] and in assay [19] was “inactive” each time. The Potency result in [9], in assay [10], in [13], in assay [14], in assay [15] and in assay [16] was “inactive” in each case. Moreover, the Potency result in assay [17] is “inactive”. For the same molecule, in [4], the Potency is 23.7 µM (active). The activity change, positive = activation in assay [5] is -46.2% [at 42.5 µM]. Moreover, the call in assay [6] and in assay [11] was inactive. Besides, in assay [12], the max response is -10.8%.

For the molecule `CC(C)=CCC[C@H](C)CCO`, the Potency result in assay [1], in assay [2], in [7], in assay [8], in assay [19] and in assay [9] was “inactive” in each case. The Potency result in [10], in [13], in assay [14], in assay [15] and in assay [16] was “inactive” in each case. Besides, the outcome in assay [3], in assay [6] and in [11] was inactive. Further, the max response in [12] was -1.49%.

On to `CC1(C)CC(O)CC(C)(C)N1[O]`, for which the Potency result in assay [1], in [2], in [20], in [7], in [8] and in [19] was “inactive” in each case. Further, the Potency entry in assay [10], in assay [13], in assay [14], in [15], in assay [16] and in assay [17] was “inactive” in each case. For the same molecule, the molecule was classed as inactive in [3], in assay [6] and in assay [11]. The max response in assay [12] is 6.37%.

Take `CCCCCCCCNC`: the Potency entry in assay [1], in [2], in assay [20], in assay [7], in assay [8] and in assay [19] was “inactive” throughout. The Potency result in assay [9], in assay [10], in assay [13], in [14], in assay [15] and in assay [16] was “inactive” throughout. Further, in assay [17], the Potency result is “inactive”. Also, the result in assay [3], in [6] and in assay [11] was inactive. Also, in assay [12], the max response is 3.01%.

Consider `CC(O)CN` (centres undefined), for which the Potency result in assay [1], in assay [18], in assay [4], in assay [7], in assay [19] and in assay [9] was “inactive” in each case. For the same molecule, the Potency entry in [10], in [13], in assay [14], in [15], in [16] and in assay [17] was “inactive” throughout. Besides, the call in assay [3], in assay [6] and in assay [11] was inactive. The activity change, positive = activation in assay [5] is 0.61%. Moreover, the max response in [12] is 1.55%.
